We go through 42 compounds from ChEMBL document CHEMBL4513135, “CO-ADD screening of IQOG CSIS (Spain) compounds”.

For one experiment, the system named is Staphylococcus aureus. As to conditions: Concentration 32 ug.mL-1; ASSAY_TEST Inhibition of Bacterial Growth; detection method Absorption (OD600); MEDIA CAMHB; plate type 384well; NBS; CORNING #3640; time 18 hr.
A further experiment has as its system Escherichia coli. As to conditions: Concentration 32 ug.mL-1; ASSAY_TEST Inhibition of Bacterial Growth; detection method Absorption (OD600); MEDIA CAMHB; plate type 384well; NBS; CORNING #3640; time 18 hr.

Results with a measured potency or affinity are listed apart.

For orientation: Inhibition means the relative decrease from the control value, in per cent. Take `CC(C)(C)OC(=O)Nc1ccc(Cl)cn1`: the values for the Inhibition in the experiment on Staphylococcus aureus and in the experiment with Escherichia coli were 37.58% and -2.82%, respectively.

With `CCOC(=O)C1=C(C)Oc2nc3c(c(N)c2C1c1ccc(O)c(OC)c1)CCC3` (centres undefined), the Inhibition in the experiment with Staphylococcus aureus is -3.09%; with Escherichia coli it was -6.01%.

Regarding `O=C(N/N=C/c1c[nH]c2ccccc12)c1ccco1`, the figures for the Inhibition in the experiment on Staphylococcus aureus and with Escherichia coli were 13.11% and 12.98%, respectively.

Turning to `COc1ccccc1C1C(C#N)=C(N)Oc2c1ccc1ccccc21` (centres undefined), the Inhibition is given as 19.36% with Staphylococcus aureus and -9.01% in the experiment with Escherichia coli.

Turning to `O=C(NNCc1c[nH]c2ccccc12)c1cccc2ccccc12`, the values for the Inhibition with Staphylococcus aureus and in the experiment on Escherichia coli were -2.49% and 3.58%, respectively.

`CNC(=O)c1cc2cc(OC)ccc2[nH]1`: the Inhibition with Staphylococcus aureus is listed as 5.66%; with Escherichia coli it was -0.98%.

Take `N#Cc1c(N)nc(NCCCCC2CCN(Cc3ccccc3)CC2)c(C#N)c1-c1ccccc1`: the Inhibition in the experiment on Staphylococcus aureus is on record as 9.74%; with Escherichia coli it was -1.09%.

For `c1ccc(Cn2ccc3ccccc32)cc1`, the Inhibition in the experiment with Staphylococcus aureus turned out to be 7.36%; with Escherichia coli, 11.73%.

Consider `O=C1NC(=O)C(=Cc2ccccc2)N1`, for which the Inhibition with Staphylococcus aureus came to 16.19%; in the experiment with Escherichia coli, 11.12%.

As to `COc1ccc(C2c3c(nc4c(c3N)CCCC4)Oc3ccc4ccccc4c32)c(OC)c1` (centres undefined), the Inhibition in the experiment on Staphylococcus aureus came to 15.3%; in the experiment with Escherichia coli, 3.89%.

As for `Cn1c(C(=O)N2CCOCC2)cc2cc(OCCCC3CCN(Cc4ccccc4)CC3)ccc21`, the Inhibition in the experiment with Staphylococcus aureus is on record as 23.07%; in the experiment with Escherichia coli, -10.59%.

For `O=C(NNCc1ccco1)c1cc2ccccc2[nH]1`, the Inhibition with Staphylococcus aureus is -6.59%; in the experiment on Escherichia coli, -6.94%.

As for `COc1cccc(C2C(C#N)=C(N)Oc3c2ccc2ccccc32)c1` (centres undefined), the Inhibition in the experiment with Staphylococcus aureus is recorded as 23.52%; in the experiment with Escherichia coli, -8.01%.

As to `COc1ccc2c(c1)cc(CNc1ccccc1)n2C`, the Inhibition in the experiment on Staphylococcus aureus was 20.09%; in the experiment on Escherichia coli, -6.35%.

With `Cc1ccc(C2c3c(Cl)nnnc3Oc3ccc4ccccc4c32)cc1` (centres undefined), the results for the Inhibition in the experiment with Staphylococcus aureus and in the experiment on Escherichia coli were 36.97% and 16.16%, respectively.

With `COc1ccc(C2c3c(nc4c(c3N)CCCC4)Oc3ccc4ccccc4c32)cc1` (centres undefined), the Inhibition in the experiment on Staphylococcus aureus is recorded as 18.52%; in the experiment with Escherichia coli, 4.53%.

Regarding `Nc1c2c(nc3c1c1ccccc1n3Cc1ccccc1)CCCC2`, the Inhibition is listed as 17.35% in the experiment on Staphylococcus aureus and -10.77% in the experiment on Escherichia coli.

`Cn1c(C(=O)O)cc2ccccc21`: the figures for the Inhibition in the experiment with Staphylococcus aureus and in the experiment with Escherichia coli were 7.02% and 5.49%, respectively.

Consider `CCOC(=O)c1c(C)nc2nc3c(c(N)c2c1-c1ccc(OC)cc1)CCCCCC3`, for which the Inhibition is 3.19% in the experiment on Staphylococcus aureus and -20.4% in the experiment with Escherichia coli.

On to `CCOC(=O)/C(C#N)=C\c1ccc(C)cc1`, for which the Inhibition was 28.15% with Staphylococcus aureus and 15.07% with Escherichia coli.

Consider `CN1C/C(=C\Cl)n2c1c(C#N)cc(C#N)c2=O`, for which the figures for the Inhibition in the experiment on Staphylococcus aureus and with Escherichia coli were 23.22% and -15.97%, respectively.

`CC(=O)Oc1ccc(C=C2N=C(c3ccccc3)OC2=O)c(OC(C)=O)c1`: the Inhibition with Staphylococcus aureus came out at 7.39%; with Escherichia coli, 7.35%.

For the compound `N#Cc1cccnc1Cl`, the figures for the Inhibition with Staphylococcus aureus and in the experiment with Escherichia coli were 22.89% and -20.17%, respectively.

For `N#Cc1cc(C#N)c(NCCCC2CCN(Cc3ccccc3)CC2)nc1N`, the Inhibition in the experiment on Staphylococcus aureus is 49.11%; in the experiment with Escherichia coli, -3.28%.

For `COc1ccc2cc(C3C4=C(CC(C)(C)CC4=O)Oc4nc5c(c(N)c43)CCCC5)c(Cl)nc2c1` (centres undefined), the figures for the Inhibition with Staphylococcus aureus and in the experiment with Escherichia coli were 25.96% and 20.91%, respectively.

For the compound `N#Cc1c(N)nc(N2CCCCC2)c(C#N)c1-c1ccccc1`, the Inhibition in the experiment on Staphylococcus aureus is 14.68%; in the experiment on Escherichia coli, -11.69%.

As to `Cc1ccc(C2c3c(nc4c(c3N)CCCC4)Oc3ccc4ccccc4c32)cc1` (centres undefined), the Inhibition is listed as 10.92% with Staphylococcus aureus and -5.39% in the experiment on Escherichia coli.

For the compound `COC(=O)C1(NC(=O)c2ccccc2)CC1c1ccccc1` (centres undefined), the results for the Inhibition in the experiment on Staphylococcus aureus and with Escherichia coli were 1.83% and -4.02%, respectively.

On to `C#CCN(C)Cc1cc2cc(OCOc3ccc4c(c3)cc(CN(C)CC#C)n4C)ccc2n1C`, for which the results for the Inhibition in the experiment on Staphylococcus aureus and in the experiment on Escherichia coli were 15.95% and -10.88%, respectively.

Take `COC(=O)C(C#N)=Cc1ccccc1`: the values for the Inhibition in the experiment with Staphylococcus aureus and in the experiment on Escherichia coli were 23.27% and 9.25%, respectively.

On to `COc1ccccc1C1c2ccc3ccccc3c2Oc2nc3c(c(N)c21)CCCC3` (centres undefined), for which the Inhibition worked out at 0.62% with Staphylococcus aureus and 3.02% in the experiment on Escherichia coli.

With `N#Cc1c(N)nc(N2CCC(Cc3ccccc3)CC2)c(C#N)c1-c1ccccc1`, the Inhibition is given as 8.01% with Staphylococcus aureus and -15.68% with Escherichia coli.

Turning to `CC/C(C)=N/NC(=O)Cc1c[nH]c2ccccc12`, the Inhibition in the experiment with Staphylococcus aureus is recorded as -7.02%; in the experiment with Escherichia coli, -3.01%.

Turning to `C1CNCCNCCNCCNC1`, the Inhibition with Staphylococcus aureus was found to be 30%; in the experiment with Escherichia coli, 9.31%.

In the case of `CC1Cc2ccccc2N1/N=C/c1ccccc1` (centres undefined), the Inhibition is recorded as -5.3% in the experiment with Staphylococcus aureus and -3.55% in the experiment with Escherichia coli.

On to `COc1ccc2cc(C3C(C(C)=O)=C(C)Oc4nc5c(c(N)c43)CCCCC5)c(Cl)nc2c1` (centres undefined), for which the figures for the Inhibition in the experiment with Staphylococcus aureus and in the experiment on Escherichia coli were 26.1% and 15.71%, respectively.

`CNC(=O)c1c(Cl)c2cc(OCc3ccccc3)ccc2n1C`: the values for the Inhibition with Staphylococcus aureus and in the experiment on Escherichia coli were 21.87% and -12.2%, respectively.

For `Cc1ccc(C2c3ccc4ccccc4c3Oc3nc4c(c(N)c32)CCCC4)cc1.Cl` (centres undefined), the values for the Inhibition in the experiment with Staphylococcus aureus and in the experiment on Escherichia coli were -4.06% and 12.44%, respectively.

Turning to `N#Cc1cc(C#N)c(NCCC2CCN(Cc3ccccc3)CC2)nc1N`, the Inhibition is given as 49.11% with Staphylococcus aureus and -25.69% with Escherichia coli.

Consider `O=C1C=C(Nc2ccccc2)C(=O)N1c1ccccc1`, for which the Inhibition in the experiment on Staphylococcus aureus was determined as 3.04%; in the experiment with Escherichia coli it was 4.55%.

Consider `C#CCNc1nc(NCCCC2CCN(Cc3ccccc3)CC2)c(C#N)cc1C#N.Cl`, for which the Inhibition with Staphylococcus aureus is recorded as -16.88%; in the experiment with Escherichia coli it was -13.89%.

For `CCOC(=O)C1=C(C)OC(N)=C(C#N)C1c1cccs1` (centres undefined), the Inhibition in the experiment with Staphylococcus aureus is 8.64%; with Escherichia coli it was -14.26%.
